# Results filed as inconclusive are left out. A call without a number means that no potency is given here. Activity calls are given as the source filed them. Calls come from the whole dose curve; as a rule, active = well fitted activation curve with a large enough effect; inconclusive = small, poorly fitted or top-dose-only effect; inactive = no such curve, though single readings can be large or run the other way.
# Target: Relaxin receptor 1 (Homo sapiens) (UniProt Q9HBX9)
# Experiment: qHTS Assay for Agonists of the Relaxin Receptor RXFP1: THP1 Hit Validation; note: nearly all actives have a fitted effect of over 60% in size
# Conditions: THP1-RXFP1 cells, cAMP TR-FRET, 30 min; series mostly up to 115 µM
# Summary of the method: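 EC50s come from Hill-equation fits of data normalized between buffer (basal) and 29 nM porcine relaxin (100%). cAMP was measured by competitive TR-FRET in lysates of RXFP1-transfected THP1 cells after 30 min compound exposure, with Ro 20174 present.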
# Potency is the fitted concentration of half-maximal effect.
# Relaxin receptor 1 (Homo sapiens), sequence (Q9HBX9 whole entry, looked up): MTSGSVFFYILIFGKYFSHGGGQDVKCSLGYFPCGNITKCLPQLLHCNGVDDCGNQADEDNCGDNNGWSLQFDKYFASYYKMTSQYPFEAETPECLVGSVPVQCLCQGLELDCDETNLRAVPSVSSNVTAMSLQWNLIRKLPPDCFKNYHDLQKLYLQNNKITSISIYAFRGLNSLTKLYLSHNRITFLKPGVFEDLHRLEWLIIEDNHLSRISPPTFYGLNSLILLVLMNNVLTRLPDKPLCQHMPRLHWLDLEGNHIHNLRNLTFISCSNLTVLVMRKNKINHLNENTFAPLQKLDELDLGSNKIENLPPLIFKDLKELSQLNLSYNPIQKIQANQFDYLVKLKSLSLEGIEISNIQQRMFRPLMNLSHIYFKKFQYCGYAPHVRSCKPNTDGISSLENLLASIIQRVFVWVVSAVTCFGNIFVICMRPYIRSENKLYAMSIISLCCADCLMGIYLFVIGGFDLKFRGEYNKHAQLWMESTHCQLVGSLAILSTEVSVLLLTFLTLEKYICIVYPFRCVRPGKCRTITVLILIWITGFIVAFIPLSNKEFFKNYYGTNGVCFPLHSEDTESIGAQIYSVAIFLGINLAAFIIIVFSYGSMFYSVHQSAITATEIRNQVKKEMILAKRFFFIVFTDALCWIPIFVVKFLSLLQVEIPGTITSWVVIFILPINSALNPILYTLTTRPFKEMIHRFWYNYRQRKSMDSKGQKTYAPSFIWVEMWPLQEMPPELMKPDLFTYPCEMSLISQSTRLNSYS
row,Compound,Potency
1,CCc1cc2cc3c(cc2nc1SCC(=O)Nc1nccs1)OCO3,21.8 µM (active)
2,O=C(O)CCSc1ccc2ccccc2n1,19.4 µM (active)
3,CCN(CC)S(=O)(=O)c1ccc(N2CCOCC2)c(NC(=O)c2cccc(C#N)c2)c1,27.5 µM (active)
4,Cn1c(=O)c(C(=O)COc2ccc(C#N)cc2)c(N)n(Cc2ccccc2)c1=O,8.7 µM (active)
5,CN(C)c1ccc(NC(=O)C2C3C=CC(C3)C2C(=O)O)cc1 (centres undefined),inactive
6,COc1ccc(S(=O)(=O)N2CCOCC2)cc1NC(=O)CSc1nnc2ccccn12,6.9 µM (active)
7,NC(=O)c1ccccc1NC(=O)CC12CC3CC(CC(C3)C1)C2,inactive
8,C=C(C)C(=O)Nc1cccc(C2=NOC3(C2)C[C@@H](C(N)=O)N(C(=O)c2ccc(Cl)cc2)C3)c1 (some centres undefined),inactive
9,N#Cc1c(N)nc(SCC(=O)C23CC4CC(CC(C4)C2)C3)c(C#N)c1-c1ccc(Cl)cc1,12.3 µM (active)
10,CCN(CC)CCCN1C=C2C(=O)C(C)(OC(=O)C3CCCC3)C(=O)C=C2C=C1c1ccsc1 (centres undefined),inactive
11,CN(C)CCCn1c(SCC(=O)Nc2nc(-c3cccc(Br)c3)cs2)nc2ccccc2c1=O,inactive
12,CC(C)n1c(SCC(=O)N2CCN(C(=O)c3ccco3)CC2)nc2c1c(=O)n(C)c(=O)n2C,6.9 µM (active)
13,COc1ccc(/C=C2/SC(=O)N(CC(=O)Nc3cc(C)on3)C2=O)cc1OC,inactive
14,O=C(Nc1ccccc1C(=O)N1CCN(c2ccccc2)CC1)c1ccco1,inactive
15,CN(C)c1ccc(C(=S)N2CCN(S(=O)(=O)c3ccccc3)CC2)cc1,inactive
16,CN(CC(=O)Nc1ccccc1Cl)C(=O)COC(=O)Cc1c(F)cccc1Cl,inactive
17,O=C(O)c1ccc(CN2C(=O)c3ccc(C(=O)O)cc3C2=O)cc1,inactive
18,c1ccc(COn2nnc3ccccc32)c(COn2nnc3ccccc32)c1,inactive
19,CCOP1(=O)OCC2OC(n3cnc4c(N)ncnc43)C(O)C2O1 (centres undefined),8.7 µM (active)
20,CCOC(=O)c1sc(=NC(=O)c2ccc(S(=O)(=O)N(C)c3ccccc3)cc2)n(C)c1C,34.6 µM (active)
21,Cc1ccc2cc(CN(C(=O)c3cccs3)c3ccccc3)c(=O)[nH]c2c1,inactive
22,COC(=O)Cn1cnc2c(C#N)c3n(c2c1=O)CCCC3,24.5 µM (active)

row,Compound,Potency
1,Nc1nnc(CC(=O)N/N=C/c2ccc(-c3ccc(Cl)cc3Cl)o2)s1,inactive
2,O=C(Nc1ccccc1C(=O)NCCc1ccccc1)c1ccco1,inactive
3,COc1ccc(S(=O)(=O)Nc2ccccn2)c(C)c1C,inactive
4,COC(=O)C(C)Sc1ccc2nnc(-c3ccccc3)n2n1 (centres undefined),inactive
5,O=C(O)c1ccc(N=C2NC(=O)C(CO)(CO)S2)cc1,inactive
6,COC(=O)[C@@H]1C[C@@]2(O)[C@H](O)[C@H](O)[C@H](O)C[C@H]2N1Cc1cc(F)ccc1F,inactive
7,C=CCNc1ncnc2c1ncn2C1OC(CO)C(O)C1O (centres undefined),inactive
8,Nc1ncnc2c1ncn2C1OC(CO)C(O)C1O (centres undefined),inactive
9,CCN(CC)S(=O)(=O)c1cccc(N=Nc2c(O)c3ccccc3oc2=O)c1,9.77 µM (active)
10,O=C1/C(=C/c2ccc(O)c(O)c2)Oc2cc(O)ccc21,inactive
11,COC(=O)Cn1cnc2c(C#N)c3n(c2c1=O)CCCCC3,8.7 µM (active)
12,CC(NC(=O)c1ccccc1NC(=O)c1ccco1)C(=O)O (centres undefined),inactive
13,COc1ccc(C(C)=O)cc1Cn1cnc2c(cnn2C)c1=O,13.8 µM (active)
14,COC(=O)c1sc(N2C(=O)C(O)=C(C(=O)c3ccc(C)o3)C2c2ccc(F)cc2)nc1C (centres undefined),2.75 µM (active)
15,CN(C)S(=O)(=O)c1ccc(C(=O)OCC(=O)Nc2cccnc2Cl)cc1,19.4 µM (active)
16,O=C(Cn1cnc2c(nnn2-c2ccc(F)cc2)c1=O)NCC1CCCO1 (centres undefined),8.7 µM (active)
17,O=C(Nc1ccccc1C(=O)NCCN1CCOCC1)c1ccco1,inactive
18,O=C(Nc1ccccc1C(=O)NCc1ccccc1)c1ccco1,inactive
19,COc1ccc(CNC(=O)CN2C(=O)NC(C)(c3cccc(Br)c3)C2=O)cc1 (centres undefined),inactive
20,CC(=O)c1c(C)[nH]c(C(=O)OCc2cc(=O)n3cc(Br)ccc3n2)c1C,8.68 µM (active)
21,COc1ccccc1CNS(=O)(=O)c1cc(CN2C(=O)c3cccnc3C2=O)ccc1OC,17.4 µM (active)
22,CCC(=O)Nc1ccc(NC(=O)CSc2nc3c(c(=O)n(C)c(=O)n3C)n2CC)cc1,43.6 µM (active)

# — PubChem BioAssay AID492949 (National Center for Advancing Translational Sciences (NCATS), 2010)
